E-sel TNF inh: TNF alpha driven E-selectin expression inhibition. HUVEC TNFa-induced E-selectin immunofluorescence, high content. 120,000 compounds, 0.71% hits. inhibition, % at 2 µM;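 active means inhibition above the batch mean plus 3 SD, and confirmed as a hit on visual image review, cut at about 43% in these data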;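 further: 0% = TNF-stimulated DMSO wells and 100% = unstimulated control wells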
F-actin modifier: alters cytoskeleton assembly in HUVEC cells. HUVEC TNFa F-actin phalloidin imaging, high content. 91,000 compounds, 0.18% hits. inhibition, % at 2 µM;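 active means inhibition above the batch mean plus 3 SD and confirmed as a hit by visual image inspection, cut at about 30% in these data, passing the limit was not always enough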
Phagocytosis inh: blocks phagocytosis by macrophages; J774A.1 macrophage IgG-bead phagocytosis, imaging; inhibition, % at 5 µM; 110,000 compounds, 0.07% hits; AID 1029;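 active means inhibition above the mean of the plate negative controls plus 5 SD, cut at about 13% in these data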;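 further: phagocytic index as fraction of beads internalized from green versus red external bead signal; plate controls were DMSO negative control for no effect and cytochalasin-D positive control for full effect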
VCAM1 TNFa inh: reduces TNF alpha induced VCAM1 expression in HUVEC; HUVEC TNFa-induced VCAM-1 immunofluorescence, high-content imaging; inhibition, % at 2 µM; 95,000 compounds, 0.48% hits;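 active means inhibition above the batch mean plus 3 SD, with images confirmed as a hit by eye, cut at about 37% in these data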;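 further: 0% = TNF-stimulated DMSO wells and 100% = unstimulated control wells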
Insulin prom inh: TRM-6 insulin promoter activity inhibition. TRM-6 cells (human fetal islet line), insulin promoter-eGFP reporter, imaging; reporter expression induced with tamoxifen. inhibition, % at 2 µM. 130,000 compounds, 0.9% hits. AID 1273;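 active means inhibition above the mean plus 3 SD, with well images judged a real hit on visual review, cut at about 60% in these data, passing the limit was not always enough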
TNFa cytotox: HUVEC cytotoxicity counter-screen, TNF alpha stimulated | 93,000 compounds, 0.17% hits | cell count reduction, % at 2 µM | HUVEC TNFalpha-stimulated, Hoechst cell count, imaging;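 active means cell count reduction exceeding the screen mean by over 5 SD, scaled to untreated wells per plate, cut at about 78% in these data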;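 further: cells counted after 24 h of TNF alpha exposure following the 1 h pretreatment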
Active calls of the source: *; i = inactive; . = no result given; ! = a repeat was not active. Hits are enriched below; roughly 1.6% of the tested compounds scored in any of these assays.

SMILES	E-sel TNF inh	F-actin modifier	Phagocytosis inh	VCAM1 TNFa inh	Insulin prom inh	TNFa cytotox
C[C@@H]1O[C@@H](O[C@H]2C[C@@H](O)[C@]3(CO)[C@H]4[C@H](O)C[C@]5(C)[C@@H](C6=CC(=O)OC6)CC[C@]5(O)[C@@H]4CC[C@]3(O)C2)[C@H](O)[C@H](O)[C@H]1O	.	.	.	.	-355	.
O=S(=O)(c1ccccc1)N1CN2CCN(C2)C1	.	-22	0	-7	86*	-19
Cc1nn(-c2ccccc2)c2c1C(c1ccc3c(c1)OCO3)SCC(=O)N2 (stereo unspecified)	2	-9	0	11	79*	-1
C=CCN1C(=O)NC(=O)/C(=C/c2cccn2C)C1=O	17	-19	.	-24	-48	-38
CCN1CCN(Cc2ccc(C)cc2C)CC1	4	.	-1	.	4	.
Cc1nn(Cc2ccccc2)c(Cl)c1C(=O)OC(C)C(=O)Nc1ccc(F)cc1Cl (stereo unspecified)	.	.	-5	.	-30	.
CN1CCc2nc3sc(C#N)c(N)c3c(-c3cccs3)c2C1	.	-27	0	90*	38	74
C[C@H]1O[C@@H](O[C@H]2[C@@H](O)C[C@H](O[C@H]3[C@@H](O)C[C@H](O[C@H]4CC[C@@]5(C)[C@H](CC[C@@H]6[C@@H]5CC[C@]5(C)[C@@H](C7=CC(=O)OC7)CC[C@]65O)C4)O[C@@H]3C)O[C@@H]2C)C[C@H](O)[C@@H]1O	.	.	.	.	100*	.
O=c1c2cc(Br)ccc2[nH]c(=S)n1-c1ccccc1	-11	.	.	.	73*	.
CC(Cc1ccccc1)NC(=O)/C=C/C(=O)O (stereo unspecified)	16	.	.	.	78*	.
Cc1cc2c(C(C)C)c(O)c(O)c(C=O)c2c(O)c1-c1c(C)cc2c(C(C)C)c(O)c(O)c(C=O)c2c1O	.	.	.	.	62*!	.
O=C(COc1ccccc1)N1CCN(CC(O)COc2ccccc2)CC1 (stereo unspecified)	.	35*	1	-7	.	37
Cc1cc(C=C2C(=O)N(C)C(=S)N(C)C2=O)c(C)n1C1CCCC1	-17	-4	-1	-13	-43	-27
CCN1CCN(Cc2ccc(C)cc2)CC1	95*	.	0	.	-39	.
COc1ccc(C(O)c2ccccc2OP(=O)(N(C)C)N(C)C)cc1 (stereo unspecified)	14	.	-6	.	25	.
CC(=O)NC1CC2CCC(C1)N2 (stereo unspecified)	.	6	1	-10	79*	-30
Cc1cc(C=O)c(C)n1C1CCCCC1	33	-4	1	-7	69*	14
CCC1CCCCN1CC(=O)c1ccc(OC(F)F)cc1 (stereo unspecified)	.	.	-3	.	.	.
CN(C)C(=S)SSC(=S)N(C)C	86*	.	.	.	100*	.
O=c1[nH]c2ccccc2c(=O)n1-c1cccc(Cl)c1	.	-8	-2	8	82*	-36
COCCOC(=O)C1=C(C)OC(N)=C(C(=O)OC)C12C(=O)Nc1ccccc12 (stereo unspecified)	.	-11	-1	13	.	-13
COc1cc(C2SCC(=O)Nc3c2c(C)nn3-c2ccccc2)cc(OC)c1OC (stereo unspecified)	.	-3	.	9	.	0
O=C(COc1ccccc1)N1CCN(C/C=C/c2ccccc2)CC1	-52	0	2	-23	-100	5
Cc1ccc(-c2cc(-c3ccc(C)cc3)[n+](C)o2)cc1	11	.	-4	.	79*	.
CCCN1C2CCCC1CC(NC(C)=O)C2 (stereo unspecified)	-47	12	-3	.	-50	.
SMILES	E-sel TNF inh	F-actin modifier	Phagocytosis inh	VCAM1 TNFa inh	Insulin prom inh	TNFa cytotox
O=S1(=O)CCN(CCc2c[nH]c3ccccc23)CC1	100*	.	.	.	54	.
c1ccc2c(CN3CCCCCC3)c[nH]c2c1	.	.	.	.	-8	.
C=CCN1C(=O)NC(=O)C(CCc2ccncc2)(CCc2ccncc2)C1=O	6	.	.	.	-46	.
C[C@@H]1C2C[C@@]34COC(=O)C3=CC=C[C@H]4[C@@]13C[C@H](c1ccoc1)O[C@@H]3O2	-18	.	.	.	-30	.
CCCC(C)C1(CC)C(=O)NC(=Nc2ccc(OC)cc2)NC1=O (stereo unspecified)	.	.	-3	.	.	.
CC(C)Oc1cc(-n2c(=S)[nH]c3ccccc3c2=O)c(Cl)cc1Cl	-13	17	.	8	10	-10
CN1C2CCC1/C(=C/c1ccccn1)C(=O)/C2=C\c1ccccn1	96*	.	11	.	i	.
CN1CCN(CC(=O)Nc2ccc([N+](=O)[O-])cc2C(=O)c2ccccc2)CC1	.	.	.	.	12	.
CCN1CCN(Cc2ccccc2C)CC1	95*	.	-1	.	-22	.
COC(=O)C1=CO[C@@H](C)[C@@H]2CN3CC[C@]4(C(=O)Nc5ccccc54)[C@@H]3C[C@H]12	-9	.	.	.	5	.
CCOCCCNC(=O)C1c2cc(OC)c(OC)cc2C(=O)N2CCCCC12 (stereo unspecified)	-26	.	-9	.	-56	.
CC(=O)C1=C(C)OC(N)=C(C(=O)OC(C)C)C12C(=O)Nc1ccccc12 (stereo unspecified)	-10	-8	0	-6	100*	2
CCOC(=O)N(c1ccccc1)P1(=S)OCCO1	79*	46	.	1	33	0
CC(C)(C)C(=O)OCC12CCC(O1)C1(C)C(=O)OCC21 (stereo unspecified)	.	.	-5	.	22	.
COC(=O)C[C@]1(C(=O)OC)CN(C#N)N(c2ccc(Cl)cc2)C12c1ccccc1-c1ccccc12	89*	23	.	100*	-142	.
Cn1cccc1/C=C1/C(=O)NC(=O)N(Cc2ccccc2)C1=O	61*	.	11	.	3	.
CC1(C)CC(=O)C2=C(C1)NC(=O)C21C(C(=O)OC(C)(C)C)=C(N)Oc2ccc(Br)cc21 (stereo unspecified)	-51	8	.	2	.	-13
CC(=O)NC1CC2CCCC(C1)N2 (stereo unspecified)	-12	67*	0	-3	.	-36
CCC(C)N1C(=O)/C(=C/c2ccc3c(c2)CCN3CCCCl)C(=O)NC1=S (stereo unspecified)	.	.	-2	.	18	.
CCCCc1ncc(CN2CCCC(C(=O)c3ccc(SC)cc3)C2)[nH]1 (stereo unspecified)	-8	.	.	.	.	.
COc1cc2c3c(c1OC)-c1cc(O)ccc1CC3NCC2 (stereo unspecified)	-1	21	-1	44*	12	66
CN(C)C(=O)Oc1ccc(OCc2nc3ccccc3[nH]2)cc1	.	.	3	.	.	.
O=c1[nH]c2ccccc2o1	.	.	.	.	-27	.
CCN1CCC2(CCNC2)C1 (stereo unspecified)	98*	12	1	-2	.	-17
CN1C(=O)N(C)C(=O)C2(Cc3ccccc3N3CCOCC32)C1=O (stereo unspecified)	12	4	-1	66*	43	32
Cc1oc(-c2cccs2)nc1CSCC(=O)N1CCC2(CC1)OCCO2	67*	-12	1	9	-9	-11
CCCCn1c(O)c(C(CC)=NCc2ccc(F)cc2)c(=O)[nH]c1=O	3	5	.	-7	83*	-3
CC(=O)NN1C(=O)c2ccccc2NC1c1cccnc1 (stereo unspecified)	.	.	.	.	-71	.
CCN1CCC2(CC1)NC(CO)(CO)CO2	-11	3	-6	18	-18	-16

High-throughput results: PubChem BioAssay, several laboratories
